Screening results from PubChem.
PAX8 inh HTS – inhibitors of PAX8-driven TPO luciferase reporter, primary screen, RMG-I cells, single concentration; 360,000 compounds, 1.2% hits; AID 652154, 2013; SteadyGlo, 24 h; inhibition, % at 12.6 µM;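 active = mean replicate inhibition at least 60% with every replicate also reaching 60%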;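 note: luciferase light reporting Pax8 driven TPO promoter activity; plate controls were median of neutral control wells for no effect and mitoxantrone controls for full effect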
TWEAK-Fn14 inh – inhibitors of TWEAK-Fn14 signaling, primary screen, luciferase reporter cells, uHTS; TWEAK-stimulated Fn14 reporter cells, luciferase luminescence, 8 h; inhibition, % at 10 µM; 360,000 compounds, 2% hits; AID 1159606, 2016; in the data active = inhibition above about 50%
EWS-Fli block – EWS/Fli-driven NR0B1 reporter inhibitors, primary screen, A673 cells, NR0B1 luciferase, luminescence, MLPCN library; viability-normalised; inhibition, % at 12.6 µM; 350,000 compounds, 0.67% hits; AID 651661, 2012;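 active = mean inhibition of at least 50% after viability correction, with every replicate also passing that limit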;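 note: firefly luciferase signal divided by Alamar Blue viability fluorescence both relative to DMSO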
TROY NFkB inh – inhibitors of TROY-driven NF-kB signaling, primary screen, Q293 LMP1-TROYcd cells, NF-kB luciferase, uHTS; AID 1347056, 2019; Q293 LMP1-TROYcd NF-kB luciferase reporter, 4 h; inhibition, % at 10 µM; 360,000 compounds, 0.98% hits;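 active = compounds whose plate-normalised and pattern-corrected inhibition of the luciferase reporter signal at the single screening dose is 50% or more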
LGR2 inh – inhibitors of bursicon-induced LGR2 CRE-luciferase signal, primary screen, cell-based, HEK293, CRE-luciferase reporter, bursicon stimulation; AID 720647, 2013; 380,000 compounds, 0.35% hits; Drosophila bursicon receptor LGR2 (rickets); inhibition, % at 9.99 µM; bursicon-stimulated, 4 h;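 active = drop in luminescence signal, shown as inhibition above about 50% in the replicate tests, limit read from the data, passing the limit was not always enough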;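 note: agonist challenge used bursicon conditioned medium at about half maximal strength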
DNA binding – DNA binders by acridine orange displacement, dose response, counter-screen for EWS/Fli inhibitor project, biochemical, fluorescence polarization, cherry-pick; AID 720586, 2013; salmon sperm DNA acridine orange fluorescence polarization; AC35, µM (top dose mostly 68 µM), for the others: at the highest dose activity change, negative = DNA binding; 640 compounds, 2% hits; shares compounds with EWS-Fli block;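 active = fitted curve reaches a 35% signal fall AC35 below twice the sample's top valid tested dose, actives reach about 48 µM in these data; inactive = the rest, including activity in the rising direction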;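 note: lower polarization ratio signals compound binding to DNA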
An asterisk follows results filed as active; ? = inconclusive; · = no result shown; ! = not confirmed by another sample. Most compounds without a hit are left out; they make up all but 2.8% or so of the library.

SMILES | PAX8 inh HTS | TWEAK-Fn14 inh | EWS-Fli block | TROY NFkB inh | LGR2 inh | DNA binding
CC1=NC(=O)C(N=Nc2cccc(C(=O)O)c2)N1c1ccccc1 (stereo not given) | · | 49 | 64* | -65 | · | 8%
C[C@H](CO)N1C[C@H](C)[C@@H](CN(C)Cc2ccc(Oc3ccccc3)cc2)Oc2ccc(NS(=O)(=O)c3ccc(Cl)cc3)cc2CC1=O | 101* | · | 57* | · | 21 | -4%
COc1ccc(C2=Nn3c([n+](C)c4ccccc43)SC2)cc1 | 84* | -18 | 53* | 5 | -24 | -3%
COC(=O)C[C@@H]1CC[C@@H]2[C@@H](COc3ccc(NC(=O)Nc4cccc(F)c4)cc3C(=O)N2C)O1 | 1 | · | 69* | · | -10 | -10%
CCCc1cn(CC[C@H]2CC[C@@H](NC(=O)C3CCCCC3)[C@H](CO)O2)nn1 | -7 | · | -2 | · | -4 | ·
COc1cccc(CNc2ncnc3cc(Cl)ccc23)c1 | 32 | 20 | 19 | 15 | 7 | ·
CCOc1ccc(/C=C2\CCc3ccccc3C2=O)cc1 | -24 | 90* | 70* | 70* | ? | -7%
COCCOC(=O)N1C(=O)[C@@]2(c3cc(C#CCC(C(=O)OC)C(=O)OC)ccc31)[C@H](c1ccccc1OCCO)N1[C@H](c3ccccc3)[C@H](c3ccccc3)OC(=O)[C@H]1[C@@H]2C(=O)N1CCN(c2ncccn2)CC1 | 14 | · | 61* | · | · | 1%
COc1ccc2oc(C(=O)NCCc3ccccc3)c(C)c2c1 | 15 | 82* | 69* | 70* | ? | -12%
Cc1ccc(CSc2ncn(-c3ccccc3)n2)cc1 | -10 | -8 | · | -12 | · | ·
C[C@H]1CN([C@@H](C)CO)C(=O)c2cc(NC(=O)C3CCCCC3)ccc2O[C@H]1CN(C)Cc1ccc(C(=O)Nc2ccccc2N)cc1 | · | · | 52* | · | 9 | -7%
COC(=O)C[C@@H]1CC[C@@H]2[C@@H](COc3ccc(NC(=O)Nc4cccc(Cl)c4)cc3C(=O)N2C)O1 | 15 | · | 77* | · | 11 | 14%
COC(=O)C[C@H]1CC[C@H]2[C@@H](COc3ccc(NC(=O)Nc4cccc(Cl)c4)cc3C(=O)N2C)O1 | 23 | · | 60* | · | -6 | 5%
CCOC(=O)Cc1csc(NC(=S)NC(=O)c2ccc(C)cc2)n1 | 44 | 68* | 82* | 26 | -6 | 0%
CN(C[C@H]1N[C@@H](CO)[C@@H]1c1ccc(C2=CCCC2)cc1)C(=O)c1ccc(F)cc1 | 108* | · | 73* | · | 1 | -14%
Cc1ccccc1/C=C/c1cc[n+](C)cc1 | 5 | 6 | -7 | 2 | -11 | ·
C[C@H]1CN([C@@H](C)CO)C(=O)c2cc(N(C)C)ccc2O[C@@H]1CN(C)Cc1ccc(C(=O)Nc2ccccc2N)cc1 | 59 | · | 65* | · | 1 | -3%
C[C@H](CO)N1C[C@H](C)[C@H](CN(C)Cc2ccc(Cl)c(Cl)c2)OCCCC[C@H](C)Oc2ccc(NC(=O)c3ccccc3)cc2C1=O | 7 | · | 6 | · | -4 | ·
COc1ccc(OC)c(-c2cc(C(F)(F)F)c3c(n2)sc2c(O)cc(=O)[nH]c23)c1 | -3 | -16 | 89* | 10 | 5 | -9%
COc1cccc2c1C(=N)c1c(O)c3c(c(O)c1C2=O)CC(O)(C(C)=O)CC3OC1CC(N)C(O)C(C)O1 (stereo not given) | · | -139 | · | -43 | · | ·
O=c1cc(-c2ccccc2)oc2ccc3ccccc3c12 | 91* | 93* | 81* | 75* | 101* | 13%
N#CC1=C(N)Oc2cc(N)ccc2C1c1cccc(F)c1 (stereo not given) | 25 | 41 | 53* | 3 | -22 | -9%
CC(=O)Oc1ccc2c3c(c(=O)oc2c1C)CCCC3 | 10 | 12 | 9 | 1 | -11 | ·
CN1C(=O)CSc2ccc(NC(=O)N3CCN(c4ccccn4)CC3)cc21 | 33 | 33 | 8 | 13 | 0 | ·
Nc1nc(N)c2cc(Sc3ccc4ccccc4c3)ccc2n1 | 68* | 52* | 69* | 84* | 19 | -4%
SMILES | PAX8 inh HTS | TWEAK-Fn14 inh | EWS-Fli block | TROY NFkB inh | LGR2 inh | DNA binding
COc1ccc(C2CC(c3ccccc3)=NN2C(=S)Nc2ccccc2)cc1 (stereo not given) | 1 | -23 | -2 | -57 | -27 | ·
COc1ccc(N=C(NN)c2ccc3ccccc3n2)cc1 | · | 101* | 72* | 91* | · | -1%
O=C(NC1CCCC1)C(c1ccccc1)n1c(CSCCOc2ccccc2)nc2ccccc21 (stereo not given) | -11 | · | 60* | · | -48 | 2%
COc1ccccc1S(=O)(=O)N(C)C[C@H]1Oc2cc(C#CCC(C)C)ccc2S(=O)(=O)N([C@@H](C)CO)C[C@H]1C | · | · | 22 | · | 35 | ·
C[C@@H]1CN([C@@H](C)CO)C(=O)c2cc(C3=CCCC3)cnc2O[C@@H]1CN(C)C(=O)c1ccncc1 | · | · | -3 | · | 0 | ·
C[C@H]1CCCCO[C@@H](CN(C)Cc2ccncc2)[C@@H](C)CN([C@@H](C)CO)C(=O)c2cc(NC(=O)Nc3cccc4ccccc34)ccc2O1 | · | · | 5 | · | 25 | ·
Cn1ccc2cc(-c3ccc4ncnc(NCc5cccs5)c4c3)ccc21 | 83* | 55* | 51* | 12 | · | -13%
COc1ccc(NC(=O)N2C[C@@H](O)COC[C@H]3O[C@@H](CC(=O)NC4Cc5ccccc5C4)CC[C@@H]32)cc1 | 12 | · | -1 | · | 2 | ·
CC1(C)N=C(N)N=C(N)N1c1ccc(CCCCc2ccccc2)cc1 | 68* | 40 | 57* | 21 | 43 | -4%
COc1ccc(NC(=O)Nc2ccc3c(c2)C(=O)N([C@H](C)CO)C[C@H](C)[C@H](CN(C)C(=O)Nc2ccccc2)OCCCC[C@H](C)O3)cc1 | 2 | · | -11 | · | 23 | ·
COc1ccc(S(=O)(=O)N[C@H]2C=C[C@H](CC(=O)N3CCC(Cc4ccccc4)CC3)O[C@@H]2CO)cc1 | 18 | · | -2 | · | 12 | ·
C[C@@H]1CN([C@@H](C)CO)S(=O)(=O)c2ccc(C#CC(C)(C)O)cc2O[C@H]1CN(C)Cc1ccc(-c2ccccc2)cc1 | · | · | 75* | · | -5 | -3%
CN(C)C(=O)C[C@@H]1CC[C@H](NC(=O)C2CCC2)[C@H](CO)O1 | -8 | · | 6 | · | -7 | ·
C[C@@H]1CN([C@H](C)CO)C(=O)CCCn2nncc2CO[C@H]1CN(C)Cc1ccc(Oc2ccccc2)cc1 | 116*! | 0 | 70*! | -5 | 6 | -12%
CCNC(=O)[C@@H]1[C@@H](CO)[C@@H]2Cn3c(ccc(C4=CCCCC4)c3=O)[C@H]1N2CC | · | · | · | · | 2 | -15%
CC(=O)Nc1ccc(C(=O)Nc2ccc(S(=O)(=O)NCC3CCCO3)cc2)cc1 (stereo not given) | · | -4 | · | -22 | · | ·
